High-throughput results as filed in PubChem.
Shown are actives, neighbours in structure and some others; about 2.5% of the full set was active somewhere.
CRFBP-R2 agonist: agonists of CRF-BP/CRF-R2 complex, primary screen, cell-based, HEK293, calcium dye fluorescence, uHTS; CRF-binding protein / CRF receptor 2 complex (human); actives 0.46% (n = 350,000); calcium dye fluorescence (FLIPR); percent of saturating CRF peptide response; activation, % at 13.2 µM;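 active = activation of at least 50%, plus an integration ratio under a set limit after plate pattern correction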
CRFR2-BP antag: antagonists of CRF-BP/CRF-R2 complex, primary screen, cell-based, HEK293, calcium dye fluorescence, uHTS. AID 588475, 2011. inhibition, % at 11.8 µM. actives 0.59% (n = 350,000). CRF-induced calcium fluorescence;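 active = inhibition of the ligand-induced calcium signal above about 50% at the single tested concentration, limit read from the data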
SKN-1 block: suppressors of acrylamide-induced Pgst-4::GFP reporter in worms, primary screen, SKN-1 inhibitor project, whole organism, uHTS, GFP/RFP fluorescence ratio, strain VP596. actives 0.49% (n = 360,000). inhibition, % at 21.8 µM. C. elegans VP596 Pgst-4::GFP/RFP ratio, 24 h. AID 624304, 2012;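 active = interference check ratio from 0.5 to 1.5 plus GFP to RFP signal ratio inhibition reaching or exceeding a fixed threshold, cut at about 30% in these data, passing the limit was not always enough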
Cardio protect: cardioprotection against H2O2-induced cell death, primary screen, uHTS, H9c2 cells, ATPLite luminescence; H9c2 cardiomyocytes, H2O2 injury protection, 2 h; protection from H2O2 cell death, % at 20 µM; actives 0.63% (n = 360,000);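 active = compounds giving at least 50% protection of heart cells from peroxide-induced death in the single-dose screen, raw or plate-pattern-corrected value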
TAG inh: inhibitors of triacylglycerol accumulation, primary screen, cell-based, uHTS, fluorescence, H9c2 | H9c2 cells, Nile Red lipid (TAG) fluorescence; cells loaded with 200 µM oleic acid | inhibition, % at 12.5 µM | actives 0.66% (n = 230,000) | AID 651582, 2012;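 active = pattern-corrected inhibition of lipid staining of at least 50% with the nuclear-stain viability signal not falling by more than 50%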
iPSC survival up: enhancers of single-cell hiPSC survival, primary screen, ATPlite luminescence. 100% = ROCK inhibitor wells, 0% = DMSO. survival enhancement, % at 20 µM. actives 0.044% (n = 360,000). AID 602274, 2012; in the data active = survival enhancement above about 18%;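 also: cells exposed to compounds for 16 hours before the ATP read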
Each line names hits and unclear results; the compound was inactive in the other large screens.

c1ccc(-c2csc3ncnc(NCCCN4CCOCC4)c23)cc1	none
CN(C)Cc1ccccc1-c1cccc2nccn12	none (no result: CRFBP-R2 agonist, CRFR2-BP antag)
Cc1nccn1CCOc1ccc(Cl)cc1	none
Clc1ccc2oc(-c3ccccn3)nc2c1	SKN-1 block 38.8
COC(=O)c1ccc(C2C(C(=O)c3cc4ccccc4o3)=C(O)C(=O)N2CCCN(C)C)cc1 (stereo not drawn)	CRFR2-BP antag 114
O=C(COC(=O)c1nc(Cl)ccc1Cl)NNC(=O)c1cccs1	none
O=C(N/N=C/c1ccc(O)cc1O)c1ccc(CN2C(=O)c3cccc4cccc2c34)cc1	Cardio protect 52
CCOC(=O)c1c(N)sc(C(=O)N2CCCC2)c1C	none
N[C@@H](Cc1ccccc1)C(=O)N1CCC(C(=O)N[C@@H](Cc2c[nH]c3ccccc23)C(=O)O)CC1	none (no result: TAG inh)
COc1cc([N+](=O)[O-])cc(/C=N/NC(=O)C(C)Nc2cccc(C)c2)c1O (stereo not drawn)	none
CN(Cc1ccccc1)C(=O)c1ccc(NC(=O)Cc2cccc(NC(=O)C3CCCN(C(=O)CCc4ccccc4)C3)c2)cc1 (stereo not drawn)	none
O=C(CCC1CCCC1)Nc1cc(Cl)ccc1N1CCOCC1	none
N/C(=N\OC(=O)c1cccc(Br)c1)c1ccncc1	SKN-1 block 46
COc1ccc(N2CCN(C(=O)CN(c3ccccc3)S(=O)(=O)c3ccc(OC)cc3)CC2)cc1	none
CCn1c(=O)c(C(=O)NC(C)c2ccccc2)c(O)c2ccccc21 (stereo not drawn)	Cardio protect 55 (no result: TAG inh)
Cc1ccc(-n2ncc(Br)c(Br)c2=O)cc1	TAG inh 66
Cc1ccc2ncccc2c1	none (no result: TAG inh)
CN1CCN(C(=O)c2ccccc2N(Cc2ccccc2)S(C)(=O)=O)CC1	SKN-1 block 40
O=C1C(Cl)=C(Nc2ccccc2)C(=O)c2ccccc21	CRFR2-BP antag 82.5 (no result: TAG inh)
COC(=O)CN1C(=O)COc2ccc(S(=O)(=O)NCc3ccc(Cl)cc3)cc21	CRFR2-BP antag 99.3 (no result: TAG inh)
O=C(c1ccccc1)c1ccc2nc(-c3ccc(NC(=O)c4ccccc4F)cc3)[nH]c2c1	TAG inh 58
O=C(C=Cc1ccccc1Cl)c1ccccc1	none
CCC1CCCCN1Cc1ccc(OC)c(C)c1 (stereo not drawn)	CRFBP-R2 agonist 65.0 (no result: TAG inh)
Cc1ccc2nc(-c3ccccc3)cc(C(=O)NCC(c3ccco3)N(C)C)c2c1 (stereo not drawn)	none
COc1ccc(C(CCN2CCCCC2)c2c(OC)cc(OC)c3c(-c4ccccc4)cc(=O)oc23)cc1 (stereo not drawn)	CRFBP-R2 agonist 59.2
CC1(C(=O)NS(=O)(=O)c2ccc(F)cc2F)CCN1C(=O)c1ccccc1CCc1ccccc1 (stereo not drawn)	none (no result: CRFBP-R2 agonist, CRFR2-BP antag)
C#CCOCCOCCOCCNc1nc(N2CCN(C(=O)CCCCCCCCCCNC(=O)Cn3cc(C[C@@H](C)O)nn3)CC2)nc(N2CCN(C(=O)CCCCCCCCCCNC(=O)[C@H](CCCCN)n3cc(C[C@@H](C)CC)nn3)CC2)n1	none
CN(C)S(=O)(=O)NC(=O)C1=C(N2CCCC2)COC1=O	none
O=C(NCc1cccnc1)c1cc(C2CCCCN2C(=O)OCc2ccccc2)on1 (stereo not drawn)	none (no result: CRFBP-R2 agonist, CRFR2-BP antag)
COc1ccc(Br)cc1C=NNS(=O)(=O)c1ccc(C)cc1	none
Cc1cc2ccccc2n1CCNC(=O)C1CCCC1	SKN-1 block 37.5
O=c1cc(-c2ccccc2Cl)oc2c(NS(=O)(=O)c3cc(Cl)cc(Cl)c3O)ccc(O)c12	CRFBP-R2 agonist 81
Cc1onc(-c2ccccc2)c1CNC(=O)CN1C(=O)c2ccccc2C1=O	CRFR2-BP antag 109.0
CC(=O)NC(c1cccc(F)c1)c1nc(-c2ccc(N(C)C)cc2)cs1 (stereo not drawn)	none (no result: CRFBP-R2 agonist, CRFR2-BP antag)
CCN(CC)c1ccc(C(=O)OCc2cc(=O)oc3cc(O)ccc23)cc1	none
CCOC(=O)c1c(-c2ccc(OC)c(OC)c2)csc1NC(=O)C1CCCO1 (stereo not drawn)	CRFR2-BP antag 60
COC(=O)[C@@]12C[C@@H](CC(=O)N3CCC(c4ccccc4)CC3)C(=O)N(Cc3ccco3)C1=CCC(C)(C)C2	none (no result: CRFBP-R2 agonist, CRFR2-BP antag, Cardio protect, TAG inh, iPSC survival up)
CCN(C(=O)CSc1nccc(=O)[nH]1)c1cccc2ccccc12	none
c1ccc2c(Nc3nc4c(s3)CCCC4)cccc2c1	SKN-1 block 45
Cn1c(SCC(=O)N2CCCc3ccccc32)nc2cccnc21	CRFR2-BP antag 56
S=C1CC2CCCC(C2)N1 (stereo not drawn)	none
COc1cc(/C=N/NC(=O)c2cccnc2)ccc1OCC(=O)Nc1ccccc1Cl	Cardio protect 51
Cc1ccc(NC(=O)CSc2nc3[nH]ncc3c(=O)[nH]2)c(C)c1	none
CC1CC(C)(C)NC(=S)N1CCC(=O)Nc1ccc2c(c1)OCCO2 (stereo not drawn)	Cardio protect 69
CN(C)c1ccc(N=Cc2nc(-c3ccccc3)oc2O)cc1	CRFBP-R2 agonist 161
CCCNC(=O)C1(C)CCN(C(=O)COc2ccc(C(C)(C)C)cc2)C1 (stereo not drawn)	none (no result: CRFBP-R2 agonist, CRFR2-BP antag)
Cc1ccc(C)c(NC(=O)Cn2cnc3c(oc4ccccc43)c2=O)c1	CRFR2-BP antag 52.3
Oc1ccc(Br)cc1C=Nc1ccc(Cl)cc1	Cardio protect 50.0
CCCSc1nc(N)nc2c1ncn2C1OC(CO)C(O)C1O (stereo not drawn)	none
Cc1cnc(C(=O)OCC(=O)N2c3ccccc3CC2C)cn1 (stereo not drawn)	none
Oc1ccc(C=NNC(=S)Nc2cccnc2)nc1	none
COC(=O)C[C@@H]1C=C[C@H](NC(=O)c2ccccc2)[C@@H](CO)O1	none (no result: CRFBP-R2 agonist, CRFR2-BP antag, Cardio protect, TAG inh, iPSC survival up)
COc1ccccc1CN(C)C(=O)CN1C(=O)c2ccccc2C1=O	none (no result: TAG inh)
CC(C)(C)OC(=O)NCc1ccc(NC(=O)c2nc[nH]c2C(=O)NCCN(CCNC(=O)c2[nH]cnc2C(=O)Nc2ccc(CNC(=O)OC(C)(C)C)cc2)CCNC(=O)c2[nH]cnc2C(=O)Nc2ccc(CNC(=O)OC(C)(C)C)cc2)cc1	none (no result: TAG inh)
COc1ccc(CC(NC(C)=O)C(=O)NC2CCN(c3ncccc3[N+](=O)[O-])CC2)cc1 (stereo not drawn)	none
c1ccc(CNc2nc(NCC3CC3)nc3cc(-c4ccccc4)sc23)cc1	none (no result: CRFBP-R2 agonist, CRFR2-BP antag)
COc1cc(C)c(CN2CCSCC2)cc1C	none (no result: TAG inh)
CC(/C=C1\SC(=S)N(NS(=O)(=O)c2ccc(C)cc2)C1=O)=C\c1ccccc1	none
CCN1/C(=C/c2ccc3cc(C)ccc3[n+]2CC)Sc2cc(C)c(C)cc21	CRFBP-R2 agonist 184
